Results on nine molecules are retold here after PubChem BioAssay.

Calls of active or inactive are those of the source.

A short description of experiment [1]: small molecules captured by biotinylated probe aFSTL3 – biochemical, small-molecule microarray, fluorescence 635/667, stem cell growth factor project, primary screen (AID 1064).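 Also: measures binding of the biotinylated anti-FSTL3 antibody to printed compounds.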 The following applies: higher = more signal.
The nature of experiment [2]: binders from COS7 lysate, DM2A8 probe, primary screen, torsin A project, cell lysate, small-molecule microarray, fluorescence 635/667 (AID 1065). The following applies: higher = more signal, COS7 lysate expressing mutant human TOR1A.
Experiment [3] is described as follows: small molecules captured by biotinylated probe aFGF2 – biochemical, small-molecule microarray, fluorescence 635/667, stem cell growth factor project, primary screen (AID 1067).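 Also: measures binding of biotinylated aFGF2 protein to printed compounds on slides; z-score merges feature fluorescence and signal-to-noise across triplicate slides.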 The following applies: higher = more signal.
Experiment [4] can be described thus: small molecules captured by biotinylated probe aFGF10 – biochemical, small-molecule microarray, fluorescence 635/667, stem cell growth factor project, primary screen (AID 1071).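 Also: score merges 667 nm spot intensity and signal to noise from triplicate slides.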 The note with it: higher = more signal.
In experiment [5] the target is Neurogenic locus notch homolog protein 2 (Homo sapiens) (UniProt Q04721). The experiment can be described thus: small molecules binding Notch2 protein – biochemical, small-molecule microarray, 635 nm fluorescence, stem cell growth factors, primary screen (AID 1073). The note with it: higher = more signal.
The target in experiment [6] is Pro-neuregulin-1, membrane-bound isoform (Homo sapiens) (UniProt Q02297). The experiment can be described thus: small molecules binding neuregulin-1 protein – biochemical, small-molecule microarray, fluorescence 635/667, psychiatric disease protein project, primary screen (AID 1075).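 Also: score combines 667 nm spot fluorescence with signal to noise.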 The following applies: NRG1 binding, 635 nm fluorescence, higher = more signal.
Experiment [7] relates to Neuregulin-1 EGF-like domain. The experiment can be described thus: small molecules binding NRG1 EGF domain – biochemical, small-molecule microarray, 635 nm fluorescence, primary screen (AID 1081).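 Also: binding of the protein to compounds printed on small-molecule microarray slides.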 The note with it: higher = more signal.
Experiment [8] is described as follows: FRG1 expression reporter modulators in myotubes – cell-based, C2C12 myotubes, firefly/Renilla luciferase, luminescence, FRG1 inhibition for FSHD, primary screen (AID 1084). The note with it: FRG1 promoter luciferase, higher = more signal, called active from +8 up or from −8 down.
Experiment [9] can be described thus: small molecules captured by biotinylated probe aFST – biochemical, small-molecule microarray, fluorescence 635/667, stem cell growth factor project, primary screen (AID 1086).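 Also: score merges 667 nm fluorescence with signal-to-noise of each printed compound spot.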 The note with it: higher = more signal.
The nature of experiment [10]: binders of probe aHhip on microarray, primary screen, stem cell growth factor project, biochemical, small-molecule microarray, fluorescence 635/667 (AID 1087).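 Also: score merges spot fluorescence at 667nm with spot signal to noise ratio.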 The following applies: higher = more signal.
For experiment [11], the system named is PRMT1 (protein arginine N-methyltransferase 1). The experiment can be described thus: small molecules binding arginine methyltransferase PRMT1 – biochemical, small-molecule microarray, 635 nm fluorescence, primary screen (AID 1088).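 Also: binding of Prmt1 protein to compounds spotted on small-molecule microarray slides.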 The following applies: higher = more signal.
Experiment [12] can be described thus: growth effects on S. cerevisiae YJM789 – YJM789 clinical isolate, OD600, 24 h, basal, primary screen (AID 1089).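 Also: growth of clinical yeast isolate S. cerevisiae YJM 789 seeded 1000 cells per well; test concentration not given here.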 The following applies: higher = more signal, called active from +8 up or from −8 down.
Experiment [13] can be described thus: S. pombe growth modifiers, basal conditions – strain 972, OD600, 24 h, no modulator, primary screen (AID 1090).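 Also: basal condition with compound alone and no growth modifier present; test concentration not given here.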 The note with it: S. pombe 972 growth, higher = more signal, called active from +8 up or from −8 down.
Experiment [14] is described as follows: budding yeast growth modifiers under rapamycin – strain BY4716, OD600, 96 h, primary screen (AID 1091). Also: test concentration not given here. The note with it: S. cerevisiae BY4716 + rapamycin, higher = more signal, called active from +8 up or from −8 down.
Experiment [15] deals with Torsin-1A-interacting protein 2 (Homo sapiens) (UniProt Q8NFQ8). The experiment can be described thus: small molecules binding lysate-expressed LULL1 – cell lysate, human LULL1 lysate, 635/667 nm fluorescence, primary screen (AID 1092).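 Also: probe is lysate of COS7 cells overexpressing human LULL1; score merges per-feature 667 nm fluorescence with signal-to-noise.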 The following applies: small-molecule microarray, hLULL1 lysate binding, 635 nm fluorescence; higher = more signal.
Experiment [16] can be described thus: optical density change of DRC41 E. coli – strain DRC41, OD650, 24 h, E. coli filamentation project, primary screen (AID 1093).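 Also: MC1000 strain lacking acrAB efflux and sulA so SOS filamentation is blocked; test concentration not given here.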 The following applies: E. coli DRC41 growth, higher = more signal, called active from +8 up or from −8 down.
Experiment [17] in a line: probe aLefty2 binding to arrayed compounds – biochemical, biotinylated probe, 635/667 nm fluorescence, primary screen (AID 1094).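 Also: score merges spot fluorescence near 667 nm with spot signal-to-noise ratio.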 The following applies: small-molecule microarray, higher = more signal.
In experiment [18] the test system is Noggin (protein binding on small-molecule microarray). The experiment can be described thus: small molecules binding Noggin protein – biochemical, 635/667 nm fluorescence, primary screen (AID 1095).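 Also: score merges 667 nm feature fluorescence with signal to noise over triplicate slides.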 The following applies: 635 nm fluorescence, higher = more signal.
Experiment [19] deals with Neurogenic locus notch homolog protein 3 (Homo sapiens) (UniProt Q9UM47). The experiment can be described thus: small molecules binding NOTCH3 protein – biochemical, 635/667 nm fluorescence, primary screen (AID 1096). The following applies: small-molecule microarray, 635 nm fluorescence, higher = more signal.
Experiment [20] in a line: probe aEGFR binding to arrayed compounds – biochemical, biotinylated probe, 635/667 nm fluorescence, primary screen (AID 1097).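 Also: probe is a biotinylated anti-EGFR antibody binding compounds printed on slides; score combines fluorescence near 667 nm and signal to noise of each spot.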 The note with it: small-molecule microarray, higher = more signal.

Sequence of Neurogenic locus notch homolog protein 3 (Homo sapiens) (Q9UM47 whole entry, looked up): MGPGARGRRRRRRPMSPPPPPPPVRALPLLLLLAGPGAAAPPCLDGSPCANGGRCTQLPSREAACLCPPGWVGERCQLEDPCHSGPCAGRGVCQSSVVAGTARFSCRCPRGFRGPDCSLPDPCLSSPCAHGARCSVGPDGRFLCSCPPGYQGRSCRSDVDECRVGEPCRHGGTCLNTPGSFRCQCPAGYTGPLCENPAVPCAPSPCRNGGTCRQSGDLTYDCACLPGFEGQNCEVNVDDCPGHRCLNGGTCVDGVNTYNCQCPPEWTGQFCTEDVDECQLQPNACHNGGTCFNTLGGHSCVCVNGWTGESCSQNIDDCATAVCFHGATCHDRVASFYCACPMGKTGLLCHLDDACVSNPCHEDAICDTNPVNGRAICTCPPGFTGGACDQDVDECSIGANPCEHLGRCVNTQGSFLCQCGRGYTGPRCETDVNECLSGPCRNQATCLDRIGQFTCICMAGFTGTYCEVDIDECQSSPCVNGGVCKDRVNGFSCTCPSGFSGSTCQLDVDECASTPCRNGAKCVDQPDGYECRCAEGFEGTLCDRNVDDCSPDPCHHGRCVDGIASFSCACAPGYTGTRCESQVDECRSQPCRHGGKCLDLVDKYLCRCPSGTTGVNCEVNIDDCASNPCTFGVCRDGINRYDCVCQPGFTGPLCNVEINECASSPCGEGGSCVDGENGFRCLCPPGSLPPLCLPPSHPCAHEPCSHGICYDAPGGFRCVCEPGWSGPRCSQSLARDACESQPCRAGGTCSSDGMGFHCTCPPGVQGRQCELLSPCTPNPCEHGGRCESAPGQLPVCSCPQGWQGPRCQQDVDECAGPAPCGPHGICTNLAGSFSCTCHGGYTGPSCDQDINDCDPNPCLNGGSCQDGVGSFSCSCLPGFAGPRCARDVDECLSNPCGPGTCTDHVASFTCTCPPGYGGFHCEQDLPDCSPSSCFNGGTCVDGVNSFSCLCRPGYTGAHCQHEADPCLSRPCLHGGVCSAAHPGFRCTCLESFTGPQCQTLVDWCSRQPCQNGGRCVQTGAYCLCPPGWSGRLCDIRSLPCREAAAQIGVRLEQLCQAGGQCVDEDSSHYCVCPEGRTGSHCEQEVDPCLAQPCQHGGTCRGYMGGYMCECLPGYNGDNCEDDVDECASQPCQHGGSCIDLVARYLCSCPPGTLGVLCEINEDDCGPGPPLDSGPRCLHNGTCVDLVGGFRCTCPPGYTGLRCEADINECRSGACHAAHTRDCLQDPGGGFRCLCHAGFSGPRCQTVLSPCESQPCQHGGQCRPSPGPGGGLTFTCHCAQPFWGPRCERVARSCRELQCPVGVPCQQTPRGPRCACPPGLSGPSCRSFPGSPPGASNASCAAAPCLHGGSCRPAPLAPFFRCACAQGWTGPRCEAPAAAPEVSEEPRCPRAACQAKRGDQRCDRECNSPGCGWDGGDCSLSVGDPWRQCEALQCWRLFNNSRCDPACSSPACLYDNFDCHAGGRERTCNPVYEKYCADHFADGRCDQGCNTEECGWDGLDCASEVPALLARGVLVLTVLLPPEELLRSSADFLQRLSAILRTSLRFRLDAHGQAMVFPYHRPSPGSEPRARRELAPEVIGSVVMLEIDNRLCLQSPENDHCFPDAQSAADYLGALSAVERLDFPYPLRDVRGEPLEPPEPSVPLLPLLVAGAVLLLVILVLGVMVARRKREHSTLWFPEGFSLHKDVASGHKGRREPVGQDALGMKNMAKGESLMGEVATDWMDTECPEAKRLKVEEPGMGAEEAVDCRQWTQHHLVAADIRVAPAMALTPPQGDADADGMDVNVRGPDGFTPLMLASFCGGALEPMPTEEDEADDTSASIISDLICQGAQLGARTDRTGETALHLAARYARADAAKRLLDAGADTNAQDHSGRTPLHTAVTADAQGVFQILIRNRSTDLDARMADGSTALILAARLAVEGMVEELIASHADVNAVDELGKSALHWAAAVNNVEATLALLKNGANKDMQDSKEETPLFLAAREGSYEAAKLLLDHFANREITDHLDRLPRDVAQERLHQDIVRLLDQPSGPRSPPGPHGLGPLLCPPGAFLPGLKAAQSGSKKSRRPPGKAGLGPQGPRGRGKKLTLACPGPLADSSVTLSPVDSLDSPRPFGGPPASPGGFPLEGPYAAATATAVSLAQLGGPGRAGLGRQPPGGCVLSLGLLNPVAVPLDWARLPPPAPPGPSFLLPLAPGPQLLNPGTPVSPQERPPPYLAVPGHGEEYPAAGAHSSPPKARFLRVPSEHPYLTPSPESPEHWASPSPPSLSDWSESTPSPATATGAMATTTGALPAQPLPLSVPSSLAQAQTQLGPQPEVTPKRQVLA
Sequence of Neurogenic locus notch homolog protein 2 (Homo sapiens) (Q04721 whole entry, looked up, canonical isoform): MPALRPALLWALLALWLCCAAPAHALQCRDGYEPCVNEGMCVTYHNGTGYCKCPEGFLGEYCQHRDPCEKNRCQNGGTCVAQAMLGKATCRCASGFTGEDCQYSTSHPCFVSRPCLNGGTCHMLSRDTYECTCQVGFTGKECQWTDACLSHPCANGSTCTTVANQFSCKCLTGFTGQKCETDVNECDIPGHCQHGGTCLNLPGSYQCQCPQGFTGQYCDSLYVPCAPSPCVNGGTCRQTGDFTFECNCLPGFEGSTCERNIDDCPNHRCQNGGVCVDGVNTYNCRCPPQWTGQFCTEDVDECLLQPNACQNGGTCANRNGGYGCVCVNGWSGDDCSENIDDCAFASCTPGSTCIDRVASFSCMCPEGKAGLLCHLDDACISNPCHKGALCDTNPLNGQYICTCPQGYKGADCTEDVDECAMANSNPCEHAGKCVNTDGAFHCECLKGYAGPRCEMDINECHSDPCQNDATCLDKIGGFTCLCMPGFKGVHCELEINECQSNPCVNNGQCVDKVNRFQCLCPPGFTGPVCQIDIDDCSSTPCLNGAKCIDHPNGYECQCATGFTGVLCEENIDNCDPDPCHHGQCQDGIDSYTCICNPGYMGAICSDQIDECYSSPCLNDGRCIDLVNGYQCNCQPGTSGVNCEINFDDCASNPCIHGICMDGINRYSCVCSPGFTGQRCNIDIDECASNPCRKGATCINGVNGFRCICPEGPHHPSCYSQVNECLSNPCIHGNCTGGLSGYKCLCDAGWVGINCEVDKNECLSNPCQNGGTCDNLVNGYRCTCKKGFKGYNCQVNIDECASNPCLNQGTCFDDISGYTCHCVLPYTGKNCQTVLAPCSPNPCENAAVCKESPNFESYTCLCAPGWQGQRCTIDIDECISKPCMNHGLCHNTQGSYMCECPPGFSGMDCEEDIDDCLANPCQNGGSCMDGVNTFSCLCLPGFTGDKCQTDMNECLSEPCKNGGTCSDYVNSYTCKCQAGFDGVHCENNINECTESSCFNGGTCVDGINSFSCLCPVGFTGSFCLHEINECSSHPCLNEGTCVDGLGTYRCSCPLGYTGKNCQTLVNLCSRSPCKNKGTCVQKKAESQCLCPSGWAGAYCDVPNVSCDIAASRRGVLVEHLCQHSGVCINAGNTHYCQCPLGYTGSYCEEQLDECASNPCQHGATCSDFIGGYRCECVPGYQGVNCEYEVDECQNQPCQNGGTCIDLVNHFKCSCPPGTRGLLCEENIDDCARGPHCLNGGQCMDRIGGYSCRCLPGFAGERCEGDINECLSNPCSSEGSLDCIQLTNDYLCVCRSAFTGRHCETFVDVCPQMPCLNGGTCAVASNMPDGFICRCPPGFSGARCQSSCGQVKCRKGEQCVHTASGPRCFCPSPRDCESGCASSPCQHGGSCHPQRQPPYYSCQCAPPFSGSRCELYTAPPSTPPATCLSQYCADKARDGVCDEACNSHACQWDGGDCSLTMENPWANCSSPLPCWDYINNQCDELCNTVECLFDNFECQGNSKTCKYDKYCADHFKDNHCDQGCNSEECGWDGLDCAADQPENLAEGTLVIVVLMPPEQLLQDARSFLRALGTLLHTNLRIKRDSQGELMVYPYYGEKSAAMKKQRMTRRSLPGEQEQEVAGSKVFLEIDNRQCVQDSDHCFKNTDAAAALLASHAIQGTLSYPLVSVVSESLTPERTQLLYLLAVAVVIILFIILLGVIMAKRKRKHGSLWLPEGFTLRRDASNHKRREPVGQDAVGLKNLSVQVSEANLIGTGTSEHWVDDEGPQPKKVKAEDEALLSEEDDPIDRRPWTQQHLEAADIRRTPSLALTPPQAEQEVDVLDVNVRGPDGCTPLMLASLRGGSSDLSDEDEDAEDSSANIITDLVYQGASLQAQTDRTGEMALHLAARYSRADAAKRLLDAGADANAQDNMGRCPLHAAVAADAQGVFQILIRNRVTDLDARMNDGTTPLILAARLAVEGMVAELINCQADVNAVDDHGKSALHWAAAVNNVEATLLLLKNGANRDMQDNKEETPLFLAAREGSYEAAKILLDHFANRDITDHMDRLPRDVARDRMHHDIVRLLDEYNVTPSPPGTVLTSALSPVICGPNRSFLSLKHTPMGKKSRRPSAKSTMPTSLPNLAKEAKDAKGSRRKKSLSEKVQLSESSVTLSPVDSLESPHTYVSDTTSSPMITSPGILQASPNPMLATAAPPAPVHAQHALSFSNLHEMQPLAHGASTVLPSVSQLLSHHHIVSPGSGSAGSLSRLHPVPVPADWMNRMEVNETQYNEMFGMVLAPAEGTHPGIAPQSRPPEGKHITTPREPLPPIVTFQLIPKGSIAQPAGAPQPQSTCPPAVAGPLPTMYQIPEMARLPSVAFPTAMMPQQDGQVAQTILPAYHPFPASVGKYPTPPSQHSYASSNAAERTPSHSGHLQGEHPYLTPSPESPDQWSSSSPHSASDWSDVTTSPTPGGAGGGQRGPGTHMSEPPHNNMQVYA

For `CCOC(=O)C[C@H]1[C@H](OC(=O)c2cc3ccccc3oc2=O)[C@@H](NC(=O)c2ccccc2)c2cc(OCCCO)ccc2N1C(=O)Cc1ccc(OC)cc1`, the composite z-score in experiment [1] is -0.297; in experiment [2], 0.682; in experiment [3], -0.038; in [4], 0.575; in [5], 0.81; in [6] it was 0.147. In addition, the composite z-score was -0.1 in experiment [7]; 0.514 in experiment [9]; 0.0302 in experiment [10]; -0.0867 in experiment [11]; 0.239 in [15]; -0.0069 in experiment [17]. Moreover, the composite z-score in experiment [18] is 0.908; in experiment [19], 0.665; in experiment [20] it was -0.113. Moreover, the z-score in experiment [8] was -0.265 (inactive); in experiment [12], -0.196 (inactive); in experiment [13], -1.08 (inactive); in experiment [14] it was -0.846 (inactive); in [16], 2.9 (inactive).
Take `COc1ccc(/C=C/C(=O)c2cccc(OCC(=O)OC(C)(C)C)c2)cc1`: the composite z-score is 0.158 in experiment [1]; 0.0968 in experiment [2]; -0.17 in experiment [3]; -0.672 in experiment [4]; -0.466 in [5]; 0.421 in experiment [6]. Also, the composite z-score in experiment [7] is 0.284; in [9], -0.126; in experiment [10] it was -0.226; in experiment [11] it was 0.898; in [15], 1.21; in experiment [17], -0.102. Further, the composite z-score is -0.584 in experiment [18], -0.974 in experiment [19] and -0.304 in experiment [20]. Besides, the z-score in experiment [8] is 4.17 (inactive); in [12], 0.0268 (inactive); in experiment [13], -2.14 (inactive); in experiment [14], 10.9 (active); in [16] it was 0.328 (inactive).
For the molecule `C=CCN1C(=O)[C@@]2(O[C@@H](CCn3cc(CCO)nn3)[C@H]([Si](C)(C)c3ccc(OC)cc3)[C@H]2C)c2cc(NC(=O)c3ccc(OC)cc3)ccc21`, the composite z-score in experiment [1] was -0.0186; in experiment [2], 0.463; in experiment [3], -0.0493; in [4], 0.051; in experiment [5], 0.0039; in experiment [6], 0.457. The composite z-score in [7] was 0.672; in experiment [9] it was 0.309; in experiment [10], -0.0994; in [11], 1.49; in experiment [15] it was 0.674; in experiment [17] it was -0.0985. In addition, the composite z-score in [18] was 1.04; in experiment [19], 0.742; in [20], -0.0895. The z-score in experiment [8] is -2.22 (inactive); in [12], -0.0986 (inactive); in experiment [13] it was -1.27 (inactive); in experiment [14] it was -0.738 (inactive); in experiment [16] it was 1.31 (inactive).
As to `C=C(COC)C(=O)CC[C@H](OC(=O)c1cccnc1)c1cccc(OCCO)c1`, the composite z-score in experiment [1] was 0.822; in experiment [2], 1.9; in experiment [3], 0.119; in experiment [4], 0.833; in experiment [5] it was -0.381; in [6], -0.318. Moreover, the composite z-score in experiment [7] is 0.0423; in [9], 0.331; in experiment [10], 0.503; in [11], 1.36; in [15], 0.241; in experiment [17] it was 0.649. The composite z-score in [18] is 1.29; in [19] it was 0.176; in experiment [20], 0.431. For the same molecule, the z-score in experiment [8] was 0.0417 (inactive); in [12], 1.25 (inactive); in experiment [13], -0.231 (inactive); in [14], 1.56 (inactive); in [16], 1.18 (inactive).
In the case of `[N-]=[N+]=NCc1ccccc1C[C@@]1(C(=O)NCc2ccccc2)N=C(c2ccc(OCCCO)cc2)O[C@@H]1c1ccccc1`, the composite z-score in experiment [1] amounted to 1.16; in experiment [2], 0.997; in [3], 0.0336; in [4], 0.422; in experiment [5] it was 0.853; in experiment [6] it was 0.457. The composite z-score in [7] is 0.856; in [9], 0.551; in experiment [10], -0.191; in [11], 0.475; in [15], 1.82; in experiment [17], 0.247. Moreover, the composite z-score was -0.41 in experiment [18], -0.0209 in experiment [19] and 0.0139 in [20]. Also, the z-score in experiment [8] was -3.28 (inactive); in [12] it was 1.06 (inactive); in experiment [13], 0.393 (inactive); in [14] it was 32.7 (active); in experiment [16], 2.1 (inactive).
On to `C[N+](C)(C)CCCCNC(=O)[C@@H]1C[C@@H]2C(=O)NCC(=O)N2[C@@H]1c1cccc(OCCO)c1`, for which the composite z-score in experiment [1] was -0.501; in experiment [2], 2.04; in [3] it was -0.085; in experiment [4], 1.05; in experiment [5], -0.544; in experiment [6], 1.22. Moreover, the composite z-score is 1.34 in experiment [7]; 0.432 in [9]; 0.167 in [10]; 1.39 in experiment [11]; 2.47 in [15]; -0.0607 in experiment [17]. Also, the composite z-score in experiment [18] was found to be 1.88; in experiment [19], 1.14; in [20] it was 0.0526. The z-score in experiment [8] is -0.53 (inactive); in experiment [12] it was 2.16 (inactive); in [13], -0.823 (inactive); in experiment [14], -1.89 (inactive); in [16], 1.73 (inactive).
As for `CC(C)C(CO)N1C(=O)[C@@H]2C3C(=O)OCCC/C=C\[C@H]3OC23C=CCN(C(C)C)C(=O)[C@@H]13` (stereo not given in full), the composite z-score in [1] is 0.303; in experiment [2] it was 0.716; in experiment [3] it was -0.116; in experiment [4], -0.836; in experiment [5], -1.43; in experiment [6], 2.17. Further, the composite z-score in experiment [7] is 0.784; in experiment [9] it was -0.381; in experiment [10], -0.0994; in experiment [11] it was 0.613; in experiment [15], 2.65; in experiment [17] it was 0.727. Also, the composite z-score was -0.868 in [18], -0.134 in experiment [19] and -0.188 in experiment [20]. The z-score in experiment [8] was 0.366 (inactive); in [12], -1.1 (inactive); in experiment [13], -1.55 (inactive); in experiment [14], -1.1 (inactive); in experiment [16], 2.41 (inactive).
With `C=CCC(OC(C)=O)[C@@H]1[C@@H](N(Cc2cccc3ccccc23)C(=O)c2cccc3ccccc23)c2cc(OCCCO)ccc2N1C(=O)Cc1ccc(OC)cc1` (stereo not given in full), the composite z-score was -0.0733 in [1]; -0.136 in [2]; -0.0569 in experiment [3]; 0.108 in [4]; 0.568 in experiment [5]; 0.123 in experiment [6]. Further, the composite z-score in experiment [7] was 0.193; in [9], 0.03; in experiment [10] it was -0.0994; in experiment [11], 0.435; in experiment [15], 1.52; in experiment [17], -0.121. The composite z-score in [18] was 0.0439; in experiment [19] it was 0.171; in experiment [20], 0.0073. The z-score in experiment [8] is -1.64 (inactive); in [12] it was -1.17 (inactive); in experiment [13] it was -1.59 (inactive); in [14], -0.8 (inactive); in [16], 2.09 (inactive).
As for `O=C1c2ccccc2[C@@]2(Cc3ccccc3N(CC(F)(F)F)C2=O)[C@H](c2ccc(CO)cc2)N1Cc1ccccc1C(F)(F)F`, the composite z-score in [1] is 0.886; in experiment [2], -0.752; in experiment [3], -0.131; in experiment [4], -0.597; in [5], -1.34; in experiment [6] it was -0.61. In addition, the composite z-score is -1.2 in experiment [7]; -0.596 in experiment [9]; -0.191 in [10]; 0.52 in experiment [11]; 0.394 in experiment [15]; -0.0412 in [17]. For the same molecule, the composite z-score in experiment [18] is -1.51; in experiment [19] it was -1.18; in [20] it was -0.26. Besides, the z-score in [8] is -0.435 (inactive); in experiment [12], -0.84 (inactive); in experiment [13], -1.25 (inactive); in experiment [14], -1.12 (inactive); in experiment [16], 0.886 (inactive).
